Measurements taken from PubChem BioAssay (Tox21).
A number with no mark means an inactive call. Results filed as inconclusive are left out. A call without a number means that no potency is given here. Activity calls are given as the source filed them. Unless noted, calls come from the whole dose curve; as a rule, active = well fitted curve in the direction sought with a large enough effect in the repeat runs; inconclusive = weak or mixed curves; inactive = no such curve, though single readings can be large; an effect the other way counts as inactive or inconclusive.

What was measured:
[1] = target: Acetylcholinesterase (Homo sapiens) (UniProt P22303); test: Acetylcholinesterase (AChE) small molecule antagonists: enzyme-based qHTS assay (AID 1347397; calls by dose curve; note: nearly all actives have a fitted effect of over 55% in size); conditions: Potency: AChE enzyme activity inhibition
Sequence of Acetylcholinesterase (Homo sapiens) (P22303 whole entry, looked up): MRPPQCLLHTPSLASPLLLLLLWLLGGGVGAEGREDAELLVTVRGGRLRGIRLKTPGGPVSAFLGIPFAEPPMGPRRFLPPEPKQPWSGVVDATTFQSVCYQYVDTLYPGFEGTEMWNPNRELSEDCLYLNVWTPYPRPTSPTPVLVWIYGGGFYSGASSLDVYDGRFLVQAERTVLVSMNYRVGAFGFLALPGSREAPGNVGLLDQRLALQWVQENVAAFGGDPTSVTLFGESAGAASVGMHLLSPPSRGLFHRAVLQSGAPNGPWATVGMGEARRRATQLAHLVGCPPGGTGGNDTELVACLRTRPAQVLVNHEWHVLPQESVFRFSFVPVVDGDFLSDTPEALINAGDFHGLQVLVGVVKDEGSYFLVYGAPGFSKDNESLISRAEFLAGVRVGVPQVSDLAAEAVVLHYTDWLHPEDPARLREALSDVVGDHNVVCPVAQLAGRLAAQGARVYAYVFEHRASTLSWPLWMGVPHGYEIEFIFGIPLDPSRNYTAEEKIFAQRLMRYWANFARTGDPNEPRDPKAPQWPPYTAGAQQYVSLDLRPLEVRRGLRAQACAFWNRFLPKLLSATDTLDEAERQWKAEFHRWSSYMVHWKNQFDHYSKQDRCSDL
Method in brief: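 First, recombinant human AChE (50 mU/mL as dispensed) received test compound or DMSO. Second, plates stood 30 min at room temperature. Third, DTNB and acetylthiocholine were added, followed by 10 min at room temperature and colorimetric detection.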

[2] = target: Acetylcholinesterase (Homo sapiens) (UniProt P22303); test: Acetylcholinesterase (AChE) small molecule antagonists: fluorescence cell-based qHTS assay (AID 1347398; calls by dose curve; note: nearly all actives have a fitted effect of over 50% in size); conditions: Potency: AChE activity
Method in brief: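 Homogeneous quantitative HTS format. SH-SY5Y cells seeded at 2,000 per well settle overnight at 37 C. Compound pretreatment runs 30 min (37 C, 5% CO2); substrate/probe mix then reacts 40 min at RT before reading 490/520 nm.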

[3] = target: Acetylcholinesterase (Homo sapiens) (UniProt P22303); test: Acetylcholinesterase (AChE) small molecule antagonists: enzyme-based qHTS assay with human liver microsomes (AID 1347399; calls by dose curve; note: nearly all actives have a fitted effect of over 60% in size); conditions: Potency: qHTS inhibition
Method in brief: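 Recombinant human AChE (50 mU/mL in the enzyme mix) and human liver microsomes (0.25 mg/mL final) were preincubated with compound and NADPH (0.25 mg/mL final) for 30 min at 37 C. Acetylthiocholine/DTNB was then added; thiocholine was read colorimetrically after 10 min at room temperature.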

[4] = target: Cytochrome P450 2C19 (Homo sapiens) (UniProt P33261); test: Cytochrome P450 Family 2 Subfamily C Member 19 (CYP2C19) small molecule antagonists: luciferase reporter qHTS assay (AID 1671197); note: nearly all actives have a fitted effect of over 65% in size
Sequence of Cytochrome P450 2C19 (Homo sapiens) (P33261 whole entry, looked up): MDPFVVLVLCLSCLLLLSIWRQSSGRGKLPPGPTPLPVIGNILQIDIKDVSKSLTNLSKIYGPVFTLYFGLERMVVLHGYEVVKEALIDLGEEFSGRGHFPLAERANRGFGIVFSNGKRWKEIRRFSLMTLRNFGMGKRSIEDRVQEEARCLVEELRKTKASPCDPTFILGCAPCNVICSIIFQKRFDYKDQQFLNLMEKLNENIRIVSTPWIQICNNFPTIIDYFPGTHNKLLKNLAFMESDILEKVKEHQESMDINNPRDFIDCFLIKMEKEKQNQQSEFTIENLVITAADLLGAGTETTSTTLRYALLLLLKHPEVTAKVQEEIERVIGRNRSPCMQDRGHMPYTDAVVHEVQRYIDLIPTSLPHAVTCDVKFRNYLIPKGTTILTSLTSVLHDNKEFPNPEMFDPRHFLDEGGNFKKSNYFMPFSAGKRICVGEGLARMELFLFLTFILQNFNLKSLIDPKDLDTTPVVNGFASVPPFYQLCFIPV
Method in brief: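 Luminescent readout of CYP2C19 activity: luciferin product detected 20 min after adding detection reagent. Before that, compound and enzyme-substrate mix preincubated 10 min at room temperature; NADPH-regenerating system started a 1 h, 37C reaction. Ketoconazole as positive control.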

[5] = target: Cytochrome P450 1A2 (Homo sapiens) (UniProt P05177); test: Cytochrome P450 Family 1 Subfamily A Member 2 (CYP1A2) small molecule antagonists: luciferase reporter qHTS assay (AID 1671199); note: nearly all actives have a fitted effect of over 50% in size
Sequence of Cytochrome P450 1A2 (Homo sapiens) (P05177 whole entry, looked up): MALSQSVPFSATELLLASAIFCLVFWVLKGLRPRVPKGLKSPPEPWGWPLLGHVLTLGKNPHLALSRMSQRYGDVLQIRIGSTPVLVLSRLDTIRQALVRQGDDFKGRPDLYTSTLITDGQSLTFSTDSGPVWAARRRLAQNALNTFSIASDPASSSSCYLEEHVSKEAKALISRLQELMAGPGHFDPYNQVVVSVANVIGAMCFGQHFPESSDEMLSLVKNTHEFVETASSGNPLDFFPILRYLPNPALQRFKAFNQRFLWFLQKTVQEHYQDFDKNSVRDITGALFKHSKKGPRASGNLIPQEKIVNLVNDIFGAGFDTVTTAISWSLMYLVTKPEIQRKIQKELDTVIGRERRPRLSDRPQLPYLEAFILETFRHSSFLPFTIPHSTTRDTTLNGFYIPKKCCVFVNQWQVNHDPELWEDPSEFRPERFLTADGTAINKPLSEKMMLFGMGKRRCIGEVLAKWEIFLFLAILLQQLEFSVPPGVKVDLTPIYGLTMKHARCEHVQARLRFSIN
Method in brief: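 Room-temperature CYP1A2 reaction with proluciferin substrate: compounds added from DMSO, 10 min preincubation, NADPH regeneration for 1 h. Luciferin detection reagent then added; luminescence recorded as RLU.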

[6] = target: Voltage-gated inwardly rectifying potassium channel KCNH2 (Homo sapiens) (UniProt Q12809); test: Human Ether-a-go-go-Related Gene (hERG) channel small molecule antagonists: fluorescence cell-based qHTS assay (AID 1671200); note: nearly all actives have a fitted effect of over 50% in size
Sequence of Voltage-gated inwardly rectifying potassium channel KCNH2 (Homo sapiens) (Q12809 whole entry, looked up): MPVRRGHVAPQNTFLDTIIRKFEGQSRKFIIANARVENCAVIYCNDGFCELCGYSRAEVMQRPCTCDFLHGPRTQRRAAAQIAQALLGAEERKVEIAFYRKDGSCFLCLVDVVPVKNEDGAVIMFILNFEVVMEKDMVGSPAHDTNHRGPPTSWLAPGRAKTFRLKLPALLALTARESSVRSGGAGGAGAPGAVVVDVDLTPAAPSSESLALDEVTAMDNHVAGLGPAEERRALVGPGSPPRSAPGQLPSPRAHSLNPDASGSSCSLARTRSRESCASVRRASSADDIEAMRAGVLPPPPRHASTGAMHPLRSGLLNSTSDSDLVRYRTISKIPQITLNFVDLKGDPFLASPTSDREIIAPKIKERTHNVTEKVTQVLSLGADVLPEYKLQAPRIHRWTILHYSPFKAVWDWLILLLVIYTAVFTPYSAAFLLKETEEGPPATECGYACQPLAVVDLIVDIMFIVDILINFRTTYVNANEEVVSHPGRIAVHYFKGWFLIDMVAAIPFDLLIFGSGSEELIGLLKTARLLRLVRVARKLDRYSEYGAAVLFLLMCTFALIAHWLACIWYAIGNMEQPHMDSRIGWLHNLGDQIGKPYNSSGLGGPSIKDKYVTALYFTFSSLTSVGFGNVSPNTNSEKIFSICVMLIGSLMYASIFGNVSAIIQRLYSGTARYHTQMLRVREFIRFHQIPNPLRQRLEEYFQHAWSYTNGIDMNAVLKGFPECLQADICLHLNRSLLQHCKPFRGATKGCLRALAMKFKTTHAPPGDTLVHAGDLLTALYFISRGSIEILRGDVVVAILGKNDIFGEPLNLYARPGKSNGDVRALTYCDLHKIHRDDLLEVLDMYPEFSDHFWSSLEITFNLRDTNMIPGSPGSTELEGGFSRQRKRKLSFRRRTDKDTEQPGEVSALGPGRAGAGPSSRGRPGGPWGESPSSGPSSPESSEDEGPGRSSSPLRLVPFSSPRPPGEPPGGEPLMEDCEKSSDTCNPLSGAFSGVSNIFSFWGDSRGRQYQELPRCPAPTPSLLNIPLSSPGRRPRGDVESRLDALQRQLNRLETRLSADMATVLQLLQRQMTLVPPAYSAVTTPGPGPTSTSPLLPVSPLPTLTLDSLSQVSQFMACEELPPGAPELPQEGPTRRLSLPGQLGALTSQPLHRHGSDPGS
Method in brief: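 hERG-U2OS cells plated overnight at 37 C, loaded with FluxOR II dye 1 h at RT in dark; after 10 min, thallium stimulus added. Fluorescence (480/540 nm) read kinetically for 2 min at 1 s intervals.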

[7] = target: Cytochrome P450 3A4 (Homo sapiens) (UniProt P08684); test: Cytochrome P450 Family 3 Subfamily A Member 4 (CYP3A4) small molecule antagonists: luciferase reporter qHTS assay (AID 1671201); note: nearly all actives have a fitted effect of over 50% in size
Sequence of Cytochrome P450 3A4 (Homo sapiens) (P08684 whole entry, looked up): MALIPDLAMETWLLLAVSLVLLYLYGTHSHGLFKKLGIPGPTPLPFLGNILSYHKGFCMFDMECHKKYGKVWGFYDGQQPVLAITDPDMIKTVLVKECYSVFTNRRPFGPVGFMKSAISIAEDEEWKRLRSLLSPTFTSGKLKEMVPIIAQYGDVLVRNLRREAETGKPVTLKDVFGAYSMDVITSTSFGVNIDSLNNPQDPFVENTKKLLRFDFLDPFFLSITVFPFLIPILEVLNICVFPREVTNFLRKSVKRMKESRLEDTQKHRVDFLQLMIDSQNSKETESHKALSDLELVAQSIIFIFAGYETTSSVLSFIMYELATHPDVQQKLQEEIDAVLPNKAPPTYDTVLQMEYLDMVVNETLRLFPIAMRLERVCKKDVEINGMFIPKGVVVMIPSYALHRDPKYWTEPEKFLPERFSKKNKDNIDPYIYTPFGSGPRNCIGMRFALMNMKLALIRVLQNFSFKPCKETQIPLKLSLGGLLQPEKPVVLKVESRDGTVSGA
Method in brief: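 P450-Glo CYP3A4 luminescent assay: compounds preincubated 10 min at room temperature with enzyme and proluciferin substrate, NADPH regeneration added, 1 h room-temperature reaction, stopped with luciferin detection reagent; luminescence read after 20 min. Ketoconazole positive control.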

[8] = target: Cytochrome P450 2D6 (Homo sapiens) (UniProt P10635); test: Cytochrome P450 Family 2 Subfamily D Member 6 (CYP2D6) small molecule antagonists: luciferase reporter qHTS assay (AID 1671196); note: nearly all actives have a fitted effect of over 50% in size
Sequence of Cytochrome P450 2D6 (Homo sapiens) (P10635 whole entry, looked up): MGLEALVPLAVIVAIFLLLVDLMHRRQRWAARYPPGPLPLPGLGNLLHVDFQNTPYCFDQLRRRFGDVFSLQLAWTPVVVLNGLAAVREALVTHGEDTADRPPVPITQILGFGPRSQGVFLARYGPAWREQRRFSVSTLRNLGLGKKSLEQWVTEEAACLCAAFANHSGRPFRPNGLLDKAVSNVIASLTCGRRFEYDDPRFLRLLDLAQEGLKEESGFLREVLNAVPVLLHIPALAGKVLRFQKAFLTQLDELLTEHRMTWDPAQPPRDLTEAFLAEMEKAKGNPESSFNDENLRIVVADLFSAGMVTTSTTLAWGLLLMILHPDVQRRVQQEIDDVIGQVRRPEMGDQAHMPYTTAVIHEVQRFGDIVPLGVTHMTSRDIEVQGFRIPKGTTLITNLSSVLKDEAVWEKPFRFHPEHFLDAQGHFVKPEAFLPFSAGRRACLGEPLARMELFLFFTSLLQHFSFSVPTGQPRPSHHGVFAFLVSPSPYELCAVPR
Method in brief: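 Room-temperature luminescent CYP2D6 activity assay: compound preincubated 10 min with enzyme–substrate mix, NADPH-initiated reaction 1 h, detection reagent 20 min before reading.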

[9] = target: Cytochrome P450 2C9 (Homo sapiens) (UniProt P11712); test: Cytochrome P450 Family 2 Subfamily C Member 9 (CYP2C9) small molecule antagonists: luciferase reporter qHTS assay (AID 1671198); note: nearly all actives have a fitted effect of over 50% in size
Sequence of Cytochrome P450 2C9 (Homo sapiens) (P11712 whole entry, looked up): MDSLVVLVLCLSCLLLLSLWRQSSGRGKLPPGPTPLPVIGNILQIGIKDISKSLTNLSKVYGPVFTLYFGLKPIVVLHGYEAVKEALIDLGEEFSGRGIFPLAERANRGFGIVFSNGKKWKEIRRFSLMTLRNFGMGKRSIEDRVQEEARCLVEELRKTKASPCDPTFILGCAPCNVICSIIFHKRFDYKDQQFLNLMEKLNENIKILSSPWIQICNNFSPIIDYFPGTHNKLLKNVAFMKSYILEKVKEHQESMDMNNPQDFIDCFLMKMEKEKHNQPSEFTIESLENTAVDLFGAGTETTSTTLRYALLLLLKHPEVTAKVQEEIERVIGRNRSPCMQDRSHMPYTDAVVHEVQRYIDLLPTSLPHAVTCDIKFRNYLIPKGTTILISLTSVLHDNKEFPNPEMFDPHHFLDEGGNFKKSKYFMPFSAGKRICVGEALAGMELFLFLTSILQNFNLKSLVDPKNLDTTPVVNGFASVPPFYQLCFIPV
Method in brief: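 Enzyme-substrate mix preincubated with compound 10 min at room temperature; reaction started with NADPH regeneration solution, 1 h 37C. Luminescent luciferin product read after 20 min detection reagent.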
Potency is the fitted concentration of half-maximal effect.

SMILES	Potency [1]	Potency [2]	Potency [3]	Potency [4]	Potency [5]	Potency [6]	Potency [7]	Potency [8]	Potency [9]
O=C(O)c1cccc(Cl)c1	inactive	inactive	inactive	inactive	40 µM (active)	inactive	inactive	–	–
CCOC(=O)NC(=S)Nc1ccccc1NC(=S)NC(=O)OCC	inactive	inactive	inactive	5.03 µM (active)	31.7 µM (active)	inactive	25.2 µM (active)	–	–
CNC(=O)Oc1cccc(C(C)C)c1	–	–	–	–	–	inactive	–	–	–
CC(C)CC#N	inactive	inactive	inactive	32.5 µM (active)	inactive	inactive	inactive	–	–
Clc1ccccc1N1CCNCC1	inactive	–	inactive	inactive	–	inactive	inactive	9.77 µM (active)	inactive
Fc1cc(Br)ccc1CBr	inactive	–	inactive	inactive	–	inactive	–	–	inactive
CCOP(=O)(OCC)OP(=O)(OCC)OCC	inactive	inactive	inactive	–	inactive	inactive	inactive	–	inactive
CC1=C(C(=O)Nc2ccccc2)S(=O)(=O)CCO1	inactive	inactive	inactive	inactive	–	inactive	inactive	–	–
N#CCBr	inactive	inactive	inactive	inactive	inactive	inactive	inactive	–	–
COc1cc(OC)nc(Sc2cccc(Cl)c2C(=O)O)n1	inactive	inactive	inactive	inactive	inactive	inactive	inactive	–	–
CCOP(=S)(OCC)Oc1cc(-c2ccccc2)on1	–	44.8 µM (active)	3.17 µM (active)	1.59 µM (active)	3.17 µM (active)	inactive	1.26 µM (active)	35.6 µM (active)	0.502 µM (active)
COc1ccc2c(c1OC)CN1CCc3cc4c(cc3C1C2)OCO4 (centres undefined)	5.49 µM (active)	1.38 µM (active)	–	0.977 µM (active)	15.5 µM (active)	–	–	0.246 µM (active)	30.9 µM (active)
O=C1CN=C(c2ccccc2)c2cc([N+](=O)[O-])ccc2N1	inactive	inactive	inactive	inactive	inactive	inactive	inactive	–	–
CCSC(=O)N(CC)C1CCCCC1	inactive	inactive	inactive	–	inactive	inactive	–	–	–
CCCCCCBr	–	–	–	–	–	inactive	–	–	–
CCN(Cc1ccc(Cl)nc1)/C(=C/[N+](=O)[O-])NC	inactive	–	inactive	inactive	–	inactive	–	inactive	inactive
CNC(=O)O/N=C(\C)SC	2.83 µM (active)	1.26 µM (active)	17.8 µM (active)	–	inactive	inactive	inactive	–	inactive
BrCCCCCCBr	inactive	–	inactive	25.2 µM (active)	63.3 µM (active)	inactive	inactive	inactive	–
Nc1c(Br)cc([N+](=O)[O-])cc1[N+](=O)[O-]	inactive	–	inactive	50.8 µM (active)	1.8 µM (active)	inactive	inactive	–	inactive
CCOP(=O)(N=C1SCCS1)OCC	inactive	–	inactive	inactive	inactive	inactive	inactive	inactive	inactive
CCCCOC(=O)c1ccccc1C(=O)O	inactive	inactive	inactive	–	inactive	inactive	inactive	–	–
CN1C[C@@H](NS(=O)(=O)N(C)C)C[C@@H]2c3cccc4c3c(cn4C)C[C@H]21	inactive	–	inactive	inactive	inactive	inactive	inactive	inactive	inactive
COc1ccc(C(=O)N2CCCC2=O)cc1	–	–	–	–	–	inactive	–	–	–
ClCCCN1CCN(c2cccc(Cl)c2)CC1	inactive	inactive	inactive	8.71 µM (active)	15.5 µM (active)	10.7 µM (active)	inactive	–	–
C#C[C@]1(O)C=C[C@H]2[C@@H]3CCC4=CC(=O)CC[C@@H]4[C@H]3CC[C@@]21CC	inactive	–	inactive	2.75 µM (active)	inactive	inactive	–	–	4.9 µM (active)
ClCC(Cl)Cl	inactive	–	inactive	inactive	–	inactive	inactive	–	inactive
CC(C)CC(N(C)C)C1(c2ccc(Cl)cc2)CCC1 (centres undefined)	–	–	–	9.77 µM (active)	inactive	–	–	–	inactive
O=C(N[C@H]1CN2CCC1CC2)c1cc2ccoc2cn1	inactive	–	inactive	inactive	inactive	inactive	inactive	28.3 µM (active)	–
CCOP(=S)(OCC)Oc1nc(Cl)n(C(C)C)n1	–	–	–	0.252 µM (active)	2.24 µM (active)	inactive	1.59 µM (active)	–	5.03 µM (active)
Nc1cc2c3c(c1)C(c1ccccc1)=N[C@@H](NC(=O)c1cccnc1)C(=O)N3CC2	inactive	inactive	inactive	–	inactive	inactive	11.2 µM (active)	–	7.1 µM (active)
